Measured values taken from PubChem BioAssay (EPA / NIEHS).
Records with an inconclusive call do not appear. The source made the active and inactive calls. Rule for the calls, unless noted: active = hit-call score of the fitted dose curve at least 0.9, where 1 is the maximum; inactive = score below 0.9.

What was measured:
[1] = target: Retinoic acid receptor RXR-alpha (Homo sapiens) (UniProt P19793); experiment: ATG_RXRa_TRANS: Attagene TRANS-FACTORIAL HepG2 Assay for human Retinoid X Receptor alpha (RXRa) (AID 2283012; active = hit-call score of the fitted dose curve at least 0.9, where 1 is the maximum)
Summary of the method: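 Cells (HepG2) carried transiently transfected GAL4-responsive reporter units. Following a 24 h chemical incubation, reporter mRNA induction was read via RT-PCR fragment analysis; DMSO served as negative control and baseline.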

[2] = target: human Retinoid X Receptor beta (RXRb), RXRB (gene 6257) (UniProt P28702); experiment: ATG_RXRb_TRANS: Attagene TRANS-FACTORIAL HepG2 Assay for human Retinoid X Receptor beta (RXRb) (AID 2283013; active = hit-call score of the fitted dose curve at least 0.9, where 1 is the maximum)
Summary of the method: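 Multiplexed TRANS reporter assay in HepG2; 24 h dosing; reporter mRNA by RT-PCR/CE fluorescence; gain-of-signal relative to DMSO.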

[3] = target: human Thyroid Receptor alpha (THRa1), THRA (gene 7067) (UniProt P10827); experiment: ATG_THRa1_TRANS: Attagene TRANS-FACTORIAL HepG2 Assay for human Thyroid Receptor alpha (THRa1) (AID 2283014; active = hit-call score of the fitted dose curve at least 0.9, where 1 is the maximum)
Summary of the method: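 First, HepG2 cells receive multiple GAL4-UAS reporter units and the chimeric receptor. They are then dosed for 24 h, after which RNA is reverse-transcribed, amplified, labelled, HpaI-cut and sized by capillary electrophoresis; gain relative to DMSO is scored.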

[4] = read-out: E-selectin (Homo sapiens) (UniProt P16581); experiment: BSK_3C_Eselectin: BioMAP Diversity Plus: 3C Assay for Eselectin Biomarker Activity (AID 2283015); conditions: primary human endothelial cells (HUVEC); actives raise or lower the signal
Summary of the method: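 Human vascular endothelium from umbilical vein is exposed to test chemicals for 24 h. E-selectin levels are read by ELISA and compared with DMSO controls.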

[5] = read-out: Interleukin-1 alpha (IL1a), IL1A (gene 3552); experiment: BSK_BE3C_IL1a: BioMAP Diversity Plus: BE3C Assay for Interleukin-1 alpha (IL1a) Biomarker Activity (AID 2283016); conditions: primary human bronchial epithelial cells; actives raise or lower the signal
Summary of the method: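 Cultures of primary human bronchial epithelial cells receive test chemical. After 24 h, IL-1a is quantified by ELISA, while parallel wells are fixed in TCA and SRB-stained for total protein. Changes in either direction are fitted relative to DMSO.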

[6] = read-out: Monocyte Chemoattractant Protein-1 (MCP1), CCL2 (gene 6347); experiment: BSK_3C_MCP1: BioMAP Diversity Plus: 3C Assay for Monocyte Chemoattractant Protein-1 (MCP1) Biomarker Activity (AID 2283017); conditions: primary human endothelial cells (HUVEC); actives raise or lower the signal
Summary of the method: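 Endothelial cells from human umbilical vein are dosed with chemical, cultured 24 h, then assayed for MCP-1 by ELISA; both increases and decreases are modelled against DMSO controls.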

[7] = read-out: Monocyte Chemoattractant Protein-1 (MCP1), CCL2 (gene 6347); experiment: BSK_4H_MCP1: BioMAP Diversity Plus: 4H Assay for Monocyte Chemoattractant Protein-1 (MCP1) Biomarker Activity (AID 2283018); conditions: primary human endothelial cells (HUVEC); actives raise or lower the signal
Summary of the method: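 Readout: MCP-1 ELISA on compound-treated HUVEC, sampled 24 h post-dosing. Baseline and negative control DMSO; bidirectional fit. Overt toxicity checked alongside by sulforhodamine B protein staining at time of biomarker measurement.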

[8] = read-out: Interleukin-8 (IL8), CXCL8 (gene 3576); experiment: BSK_3C_IL8: BioMAP Diversity Plus: 3C Assay for Interleukin-8 (IL8) Biomarker Activity (AID 2283020); conditions: primary human endothelial cells (HUVEC); actives raise or lower the signal
Summary of the method: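 Human vascular endothelial cells (umbilical vein) in the 3C system; IL-8 level detected by ELISA at 24 h post-dose, with DMSO as baseline.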

[9] = read-out: Monokine induced gamma interferon (MIG), CXCL9 (gene 4283); experiment: BSK_3C_MIG: BioMAP Diversity Plus: 3C Assay for Monokine induced gamma interferon (MIG) Biomarker Activity (AID 2283021); conditions: primary human endothelial cells (HUVEC); actives raise or lower the signal;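 for AC50: MIG protein level measured by immunoassay in the treated endothelial cultures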
Summary of the method: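 After 24 h of treatment, human umbilical vein endothelial cultures (3C system) had their MIG biomarker level determined by ELISA, with DMSO serving as negative control.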

[10] = target: human Vitamin D Receptor (VDR), VDR (gene 7421) (UniProt P11473); experiment: ATG_VDR_TRANS: Attagene TRANS-FACTORIAL HepG2 Assay for human Vitamin D Receptor (VDR) (AID 2283022; active = hit-call score of the fitted dose curve at least 0.9, where 1 is the maximum)
Summary of the method: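 Fluorescence of labelled reporter cDNA fragments, resolved by capillary electrophoresis, gives mRNA induction after 24 h treatment of HepG2 cells carrying transfected Gal4-fusion reporter units. Activity is fitted in the positive direction with DMSO as baseline.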

[11] = BSK_3C_SRB: Viability Assessment in the BioMAP Diversity Plus: 3C Assay (AID 2283023); conditions: primary human endothelial cells (HUVEC);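 note: cells read 24 h after compound dosing; fitted both ways against DMSO so a hit may be signal rise or drop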
Summary of the method: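 Cells were dosed with chemical, cultured 24 h, fixed with 10% TCA, stained with 0.1% SRB and read at 560 nm. Human umbilical vein endothelium was used; DMSO served as negative control and baseline.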

[12] = read-out: Matrix Metallopeptidase 1 (MMP1), MMP1 (gene 4312); experiment: BSK_BE3C_MMP1: BioMAP Diversity Plus: BE3C Assay for Matrix Metallopeptidase 1 (MMP1) Biomarker Activity (AID 2283024); conditions: primary human bronchial epithelial cells; actives raise or lower the signal
Summary of the method: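 Dose cells, wait 24 h, run MMP1 ELISA; cells are human bronchial epithelial primaries. Both increases and decreases relative to DMSO counted.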

[13] = BSK_3C_Vis: BioMAP Diversity Plus: 3C Assay for Morphology Visualization (AID 2283025); conditions: primary human endothelial cells (HUVEC);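 note: fitted both ways so gain or loss versus DMSO counts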;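 for AC50: light microscopy image of cell morphology used as background control; cells imaged 24 h after dosing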
Summary of the method: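 Endothelial cells from human umbilical vein were treated with test chemicals for 24 h and inspected by light microscopy for changes in cell conformation.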

[14] = read-out: Pselectin, SELP (gene 6403); experiment: BSK_4H_Pselectin: BioMAP Diversity Plus: 4H Assay for Pselectin Biomarker Activity (AID 2283026); conditions: primary human endothelial cells (HUVEC); actives raise or lower the signal
Summary of the method: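 Human vascular endothelium from umbilical vein; P-selectin measured by ELISA at 24 h post-dose, with cytotoxicity checked by sulforhodamine B total-protein staining in parallel cultures (0.1% SRB after 10% TCA fixation, read at 560 nm).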

[15] = BSK_4H_SRB: Viability Assessment in the BioMAP Diversity Plus: 4H Assay (AID 2283027); conditions: primary human endothelial cells (HUVEC);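 note: cells exposed to compound for 24 h before staining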;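 for AC50: curves fitted both ways versus DMSO so AC50 may be loss or gain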
Summary of the method: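 Human umbilical vein endothelial cells were dosed with chemical and, after 24 h, fixed with 10% TCA, stained with 0.1% sulforhodamine B, and read at 560 nm to give total protein as a cytotoxicity measure. Bidirectional fitting relative to DMSO control.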

[16] = BSK_BE3C_SRB: Viability Assessment in the BioMAP Diversity Plus: BE3C Assay (AID 2283028); conditions: primary human bronchial epithelial cells;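 for AC50: fitted both ways so AC50 may mark signal gain or loss versus DMSO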
Summary of the method: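 Overt cytotoxicity was assessed as total protein in confluent human primary bronchial epithelial cultures 24 h after chemical addition, using 0.1% sulforhodamine B staining read at 560 nm.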

[17] = read-out: Thrombomodulin, THBD (gene 7056); experiment: BSK_3C_Thrombomodulin: BioMAP Diversity Plus: 3C Assay for Thrombomodulin Biomarker Activity (AID 2283029); conditions: primary human endothelial cells (HUVEC); actives raise or lower the signal
Summary of the method: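 Thrombomodulin ELISA, human primary HUVEC, 24 h post-dose; data fitted in both directions relative to DMSO.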

[18] = read-out: Urokinase-type plasminogen activator receptor (uPAR), PLAUR (gene 5329); experiment: BSK_4H_uPAR: BioMAP Diversity Plus: 4H Assay for Urokinase-type plasminogen activator receptor (uPAR) Biomarker Activity (AID 2283030); conditions: primary human endothelial cells (HUVEC); actives raise or lower the signal
Summary of the method: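 Chemicals are dosed onto human vascular endothelial primary cells (umbilical vein). After 24 h, uPAR is read by ELISA. Gain or loss of signal is fitted relative to DMSO.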

[19] = read-out: Human Leukocyte Antigen - DR isotype (HLADR), HLA-DRA (gene 3122); experiment: BSK_3C_HLADR: BioMAP Diversity Plus: 3C Assay for Human Leukocyte Antigen - DR isotype (HLADR) Biomarker Activity (AID 2283019); conditions: primary human endothelial cells (HUVEC); actives raise or lower the signal;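 note: ELISA of cell-surface HLA-DR on HUVEC 24 h after dosing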
Summary of the method: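 Endothelial cells from human umbilical vein are treated with test chemical; after 24 h, HLA-DR levels are measured by ELISA. Data are fitted in both directions using DMSO as the baseline.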

Measured: AC50

Sequence of Retinoic acid receptor RXR-alpha (Homo sapiens) (P19793 whole entry, looked up, the tested form may be a part): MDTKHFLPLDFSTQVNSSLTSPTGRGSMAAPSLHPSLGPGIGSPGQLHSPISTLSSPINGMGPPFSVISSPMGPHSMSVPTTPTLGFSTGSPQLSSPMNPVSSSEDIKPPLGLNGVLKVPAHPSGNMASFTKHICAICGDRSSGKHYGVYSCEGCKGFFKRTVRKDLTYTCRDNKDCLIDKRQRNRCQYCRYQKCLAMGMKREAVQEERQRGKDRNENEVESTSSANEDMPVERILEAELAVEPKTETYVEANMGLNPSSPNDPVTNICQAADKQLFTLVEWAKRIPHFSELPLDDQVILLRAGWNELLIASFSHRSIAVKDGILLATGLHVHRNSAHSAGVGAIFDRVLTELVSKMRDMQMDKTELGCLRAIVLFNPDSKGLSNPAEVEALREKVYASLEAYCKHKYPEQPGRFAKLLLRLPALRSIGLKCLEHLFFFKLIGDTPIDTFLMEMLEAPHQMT
Sequence of E-selectin (Homo sapiens) (P16581 whole entry, looked up): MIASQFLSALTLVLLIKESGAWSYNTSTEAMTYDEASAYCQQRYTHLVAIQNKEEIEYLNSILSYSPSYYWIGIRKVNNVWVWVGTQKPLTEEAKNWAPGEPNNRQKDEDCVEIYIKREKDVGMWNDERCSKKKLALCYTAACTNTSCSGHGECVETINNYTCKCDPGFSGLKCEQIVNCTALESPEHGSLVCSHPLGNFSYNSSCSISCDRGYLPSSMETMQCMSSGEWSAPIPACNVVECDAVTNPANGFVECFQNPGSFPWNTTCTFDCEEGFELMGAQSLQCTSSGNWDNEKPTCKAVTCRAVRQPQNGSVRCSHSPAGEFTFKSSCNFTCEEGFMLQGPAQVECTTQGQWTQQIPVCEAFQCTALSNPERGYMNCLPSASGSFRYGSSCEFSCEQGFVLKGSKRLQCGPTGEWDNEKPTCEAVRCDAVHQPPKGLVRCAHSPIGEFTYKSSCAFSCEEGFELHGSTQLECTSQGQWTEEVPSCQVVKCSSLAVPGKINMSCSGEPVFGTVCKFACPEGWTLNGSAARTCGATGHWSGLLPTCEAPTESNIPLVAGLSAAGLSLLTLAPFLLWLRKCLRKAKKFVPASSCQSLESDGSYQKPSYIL
Sequence of human Thyroid Receptor alpha (THRa1), THRA (gene 7067) (P10827 whole entry, looked up, the tested form may be a part): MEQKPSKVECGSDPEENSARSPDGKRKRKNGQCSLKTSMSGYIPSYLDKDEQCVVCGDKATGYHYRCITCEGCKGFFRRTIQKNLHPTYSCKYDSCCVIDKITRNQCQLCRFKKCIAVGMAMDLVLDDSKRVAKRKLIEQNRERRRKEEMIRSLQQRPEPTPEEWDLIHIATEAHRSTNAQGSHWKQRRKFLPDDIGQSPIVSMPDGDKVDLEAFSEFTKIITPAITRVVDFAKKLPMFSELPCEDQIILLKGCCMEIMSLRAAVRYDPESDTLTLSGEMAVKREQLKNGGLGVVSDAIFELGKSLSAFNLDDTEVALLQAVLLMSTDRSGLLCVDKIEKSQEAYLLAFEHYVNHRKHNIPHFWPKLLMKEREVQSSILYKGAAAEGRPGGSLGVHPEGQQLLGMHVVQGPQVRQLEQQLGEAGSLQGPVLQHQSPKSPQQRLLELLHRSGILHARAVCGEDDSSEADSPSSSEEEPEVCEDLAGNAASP
Sequence of human Retinoid X Receptor beta (RXRb), RXRB (gene 6257) (P28702 whole entry, looked up): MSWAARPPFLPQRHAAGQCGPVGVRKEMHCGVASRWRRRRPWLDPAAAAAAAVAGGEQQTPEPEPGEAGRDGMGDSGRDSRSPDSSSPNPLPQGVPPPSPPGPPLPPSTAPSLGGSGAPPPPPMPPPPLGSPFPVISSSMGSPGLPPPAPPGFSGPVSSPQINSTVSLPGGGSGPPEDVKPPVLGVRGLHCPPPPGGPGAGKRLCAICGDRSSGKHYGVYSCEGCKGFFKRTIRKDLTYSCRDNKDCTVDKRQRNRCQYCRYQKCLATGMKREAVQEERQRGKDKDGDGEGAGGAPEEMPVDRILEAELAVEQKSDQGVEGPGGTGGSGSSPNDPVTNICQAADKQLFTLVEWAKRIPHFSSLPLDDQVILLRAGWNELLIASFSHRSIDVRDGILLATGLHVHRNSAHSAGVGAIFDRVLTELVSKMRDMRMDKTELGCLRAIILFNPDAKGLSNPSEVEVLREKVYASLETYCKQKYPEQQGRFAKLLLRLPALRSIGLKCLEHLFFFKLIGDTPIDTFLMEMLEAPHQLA
Sequence of human Vitamin D Receptor (VDR), VDR (gene 7421) (P11473 whole entry, looked up, the tested form may be a part): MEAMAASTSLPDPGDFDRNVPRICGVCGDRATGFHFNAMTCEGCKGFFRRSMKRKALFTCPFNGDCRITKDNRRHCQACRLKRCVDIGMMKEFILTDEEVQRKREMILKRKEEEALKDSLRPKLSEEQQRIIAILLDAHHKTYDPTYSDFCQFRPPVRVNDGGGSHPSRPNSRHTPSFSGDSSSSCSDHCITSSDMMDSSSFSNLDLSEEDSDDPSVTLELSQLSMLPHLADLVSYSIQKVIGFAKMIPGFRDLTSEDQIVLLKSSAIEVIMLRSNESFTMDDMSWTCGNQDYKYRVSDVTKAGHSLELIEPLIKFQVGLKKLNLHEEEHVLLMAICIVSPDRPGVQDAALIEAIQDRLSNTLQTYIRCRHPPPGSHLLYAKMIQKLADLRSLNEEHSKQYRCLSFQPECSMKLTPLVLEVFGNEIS

CCNc1nc(NC(C)(C)C)nc(SC)n1
inactive: [1] | [3] | [4] | [5] | [6] | [7] | [8] | [9] | [10] | [11] | [12] | [13] | [14] | [15] | [16] | [17] | [18]
active: [2] 15500 nM

COP(=S)(OC)Oc1cc(Cl)c(Cl)cc1Cl
active: [2] 68200 nM | [12] 20000 nM | [14] 20000 nM | [15] 20000 nM
inactive: [1] | [3] | [4] | [5] | [6] | [7] | [8] | [9] | [11] | [13] | [16] | [17] | [18]

O=c1[nH]c(=O)[nH]c(=O)[nH]1
inactive: [1] | [2] | [3] | [4] | [5] | [6] | [7] | [8] | [9] | [10] | [11] | [12] | [13] | [14] | [15] | [16] | [17] | [18]

COS(=O)(=O)c1ccc(C)cc1
inactive: [1] | [2] | [3] | [10]

CCC(=O)C(CC(C)N(C)C)(c1ccccc1)c1ccccc1 (configuration not stated)
inactive: [1] | [2] | [3] | [4] | [5] | [6] | [7] | [19] | [8] | [9] | [11] | [12] | [13] | [14] | [15] | [16] | [17] | [18]

Nc1cccc2ccccc12
inactive: [1] | [2] | [3] | [4] | [5] | [6] | [7] | [19] | [8] | [9] | [11] | [13] | [14] | [15] | [16] | [17] | [18]

CCc1ccccc1C
inactive: [1] | [2] | [3] | [10]

ClCC(Cl)CCl
inactive: [1] | [2] | [4] | [5] | [6] | [7] | [19] | [8] | [9] | [10] | [11] | [12] | [13] | [14] | [15] | [16] | [17] | [18]

CCOP(=S)(OCC)Oc1nc(Cl)c(Cl)cc1Cl
active: [2] 30900 nM | [4] 37100 nM | [6] 33100 nM | [7] 20000 nM | [8] 31100 nM | [11] 30200 nM | [13] 39000 nM | [14] 32000 nM
inactive: [1] | [3] | [5] | [9] | [10] | [15] | [16] | [17] | [18]

Nc1ccc(-c2ccc(N)c(Cl)c2)cc1Cl
active: [2] 11200 nM | [11] 2210 nM | [13] 13700 nM | [15] 2760 nM | [18] 10600 nM
inactive: [1] | [4] | [5] | [6] | [7] | [8] | [9] | [10] | [14] | [16] | [17]

c1cc[c]([Hg][c]2ccccc2)cc1
inactive: [1] | [2] | [3] | [10]

CC(C)c1cccc(C(C)C)c1O
active: [2] 50600 nM
inactive: [1] | [3] | [10]

C=C(C)C(=O)[O][Sn]([CH2]CCC)([CH2]CCC)[CH2]CCC
active: [1] 3.48 nM | [2] 32.3 nM | [4] 148 nM | [5] 148 nM | [6] 460 nM | [7] 663 nM | [8] 148 nM | [9] 148 nM | [11] 148 nM | [12] 148 nM | [13] 468 nM | [14] 148 nM | [15] 148 nM | [16] 148 nM | [17] 1160 nM | [18] 148 nM
inactive: [3] | [10]

CC(=[OH+])/C=C(/C)[O-].CC(=[OH+])/C=C(/C)[O-].CC(=[OH+])/C=C(/C)[O-].[Al]
inactive: [1] | [2] | [3] | [10]

CCCCOCCOC(C)=O
inactive: [1] | [2] | [3] | [10]

CCOP(=S)(OCC)Oc1ccc(S(C)=O)cc1 (configuration not stated)
inactive: [1] | [2] | [3] | [4] | [5] | [6] | [7] | [19] | [8] | [9] | [11] | [12] | [13] | [14] | [15] | [16] | [17] | [18]

O=C(Cc1ccccc1)c1ccccc1
inactive: [1] | [2] | [10]
